# Laboratory results from PubChem BioAssay (Tox21).
# Records with an inconclusive call do not appear. Where a call stands in place of a potency, no number is given. Unmarked numbers belong to inactive results. Activity calls are given as the source filed them. Unless noted, calls come from the whole dose curve; as a rule, active = well fitted curve in the direction sought with a large enough effect in the repeat runs; inconclusive = weak or mixed curves; inactive = no such curve, though single readings can be large; an effect the other way counts as inactive or inconclusive.
# Assays:
# [1] = qHTS assay to identify small molecule antagonists of the estrogen related receptor (ERR) signaling pathway from Tox21 library - cell viability counter screen (AID 1224834); note: nearly all actives have a fitted effect of over 30% in size
# How it was run: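 CellTiter-Fluor fluorescence measured; ERR cells; 17.5 h compound incubation at 37 C; 30 min reagent step.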
# [2] = target: Luciferin 4-monooxygenase (Photinus pyralis) (UniProt P08659); assay: qHTS assay to identify small molecule inhibitors of firefly luciferase (AID 1224835); note: nearly all actives have a fitted effect of over 25% in size; note: potency is the fitted concentration of half-maximal effect
# How it was run: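 Quantitative HTS format; KM concentrations of both substrates. Purified P. pyralis FLuc activity quantified from luminescence images.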
# [3] = qHTS assay to identify small molecule agonists of the constitutive androstane receptor (CAR) signaling pathway - cell viability counter screen (AID 1224836); note: series mostly up to about 92 µM; nearly all actives have a fitted effect of over 45% in size
# How it was run: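 Fluorescence from CellTiter-Fluor indicates live cells after 23 h exposure. The human hepatoma line expresses hCAR and a CYP2B6-2.2kb reporter. Incubation medium contains 0.75 uM PK11195 (final).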
# [4] = qHTS assay to identify small molecule antagonists of the constitutive androstane receptor (CAR) signaling pathway - cell viability counter screen (AID 1224837); note: series mostly up to about 92 µM; nearly all actives have a fitted effect of over 45% in size
# How it was run: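 Using CellTiter-Fluor, viability is scored in HepG2 cells stably carrying hCAR and a 2.2kb CYP2B6 reporter after 23 hr compound exposure across 15 concentrations, with CITCO present at 50 nM.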
# [5] = target: Nuclear receptor subfamily 1 group I member 3 (Homo sapiens) (UniProt Q14994); assay: qHTS assay to identify small molecule antagonists of the constitutive androstane receptor (CAR) signaling pathway (AID 1224838);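 note: HepG2 cells stably expressing hCAR with CYP2B6 luciferase reporter stimulated by CITCO; nearly all actives have a fitted effect of over 40% in size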
# How it was run: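 Reporter luminescence was quantified after 24 h exposure of hCAR/CYP2B6-2.2kb double-stable HepG2 cells to compounds at 15 concentrations in the presence of 50 nM CITCO final.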
# [6] = target: Nuclear receptor subfamily 1 group I member 3 (Homo sapiens) (UniProt Q14994); assay: qHTS assay to identify small molecule agonists of the constitutive androstane receptor (CAR) signaling pathway (AID 1224839); note: nearly all actives have a fitted effect of over 15% in size; note: potency is the fitted concentration of half-maximal effect
# How it was run: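 Stable hCAR/CYP2B6-2.2kb HepG2 line in DMEM with 10% FBS; compounds (15 concentrations) and 0.75 uM PK11195 final, 24 h at 37 C/5% CO2, then ONE-Glo luminescence after 30 min.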
# [7] = qHTS assay to identify small molecule antagonists of the estrogen related receptor signaling pathway with the pleiotropic PPARgamma coactivator (PGC) from Tox21 10K library - cell viability counter screen (AID 1224840; active = well fitted cell-killing curve with a large enough effect in the repeat runs, not every such curve was filed as active; note: nearly all actives have a fitted effect of over 40% in size)
# How it was run: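 Here the PGC/ERR cells serve as a cytotoxicity control: they are exposed to compounds for 17.5 hours at 37 C, and live-cell signal is quantified using CellTiter-Fluor fluorescence.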
# [8] = qHTS assay to identify small molecule antagonists of the estrogen related receptor signaling pathway with the pleiotropic PPARgamma coactivator (PGC) from Tox21 10K library (AID 1224841; call rule not given here; note: series mostly up to about 92 µM; actives are mostly falling curves and most rising ones were filed inactive; nearly all actives have a fitted effect of over 50% in size)
# How it was run: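 Each well held 2,000 PGC/ERR cells, pre-incubated six hours (37 C, 5% CO2). Test substances in DMSO were added by pin tool and left for 18 h at 37 C before luciferase detection by One-Glo.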
# [9] = qHTS assay to identify small molecule agonists of the estrogen related receptor signaling pathway with the pleiotropic PPARgamma coactivator (PGC) from Tox21 10K library (AID 1224842); note: nearly all actives have a fitted effect of over 15% in size
# How it was run: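 PGC/ERR reporter cells (NTP line) were seeded 2,000 per well, rested 6 h at 37 C/5% CO2, then pin-dosed with compounds in DMSO for 18 h at 37 C; luciferase read by One-Glo luminescence after 30 min at room temperature.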
# Sequence of Luciferin 4-monooxygenase (Photinus pyralis) (P08659 whole entry, looked up): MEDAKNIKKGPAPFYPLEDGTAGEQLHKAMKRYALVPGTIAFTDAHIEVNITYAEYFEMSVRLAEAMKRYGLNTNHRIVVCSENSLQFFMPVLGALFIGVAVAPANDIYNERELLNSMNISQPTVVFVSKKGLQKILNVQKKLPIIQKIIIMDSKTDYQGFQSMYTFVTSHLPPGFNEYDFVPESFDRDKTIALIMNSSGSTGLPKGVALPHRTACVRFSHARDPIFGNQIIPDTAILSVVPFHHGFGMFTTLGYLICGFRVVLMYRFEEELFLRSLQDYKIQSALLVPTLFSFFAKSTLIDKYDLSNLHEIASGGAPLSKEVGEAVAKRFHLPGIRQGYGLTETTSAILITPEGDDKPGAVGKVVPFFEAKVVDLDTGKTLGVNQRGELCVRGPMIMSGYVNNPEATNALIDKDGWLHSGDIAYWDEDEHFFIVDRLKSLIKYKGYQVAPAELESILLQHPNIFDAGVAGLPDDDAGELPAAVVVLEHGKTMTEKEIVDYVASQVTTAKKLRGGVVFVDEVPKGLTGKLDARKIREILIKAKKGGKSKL
# Sequence of Nuclear receptor subfamily 1 group I member 3 (Homo sapiens) (Q14994 whole entry, looked up): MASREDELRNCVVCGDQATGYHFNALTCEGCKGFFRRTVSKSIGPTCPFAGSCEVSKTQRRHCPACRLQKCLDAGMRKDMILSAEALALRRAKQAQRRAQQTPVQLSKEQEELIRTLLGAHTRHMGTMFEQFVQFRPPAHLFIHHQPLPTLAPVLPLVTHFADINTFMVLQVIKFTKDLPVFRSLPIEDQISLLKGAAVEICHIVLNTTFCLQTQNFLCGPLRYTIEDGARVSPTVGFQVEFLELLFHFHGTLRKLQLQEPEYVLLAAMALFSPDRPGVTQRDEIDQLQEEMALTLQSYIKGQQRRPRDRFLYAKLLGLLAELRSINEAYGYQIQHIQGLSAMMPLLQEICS
Structure (SMILES),Potency [1],Potency [2],Potency [3],Potency [4],outcome [5],Potency [6],outcome [7],Potency [8],outcome [9]
CCn1ccc(NS(=O)(=O)c2ccc(N)cc2)nc1=O,inactive,inactive,inactive,inactive,inactive,inactive,inactive,inactive,inactive
C=C(C)C(=O)OCCNC(C)(C)C,inactive,inactive,inactive,inactive,inactive,inactive,inactive,inactive,inactive
CC(C)CCCCOC(=O)c1ccccc1C(=O)OCCCCC(C)C,inactive,inactive,inactive,inactive,inactive,inactive,inactive,inactive,inactive
CO[C@@H]1[C@@H](OC(N)=O)[C@@H](O)[C@H](Oc2ccc3c(O)c(NC(=O)c4ccc(O)c(CC=C(C)C)c4)c(=O)oc3c2C)OC1(C)C,inactive,inactive,inactive,inactive,inactive,inactive,inactive,inactive,inactive
CC(C)(C)c1n[nH]c(=S)n(N)c1=O,inactive,inactive,inactive,inactive,inactive,inactive,inactive,inactive,inactive
COc1ccc2nc(SCc3ncc(C)c(OC)c3C)[nH]c2c1,inactive,13.8 µM (active),inactive,inactive,inactive,,inactive,inactive,inactive
O=C(O)Cc1ccc(Cl)cc1Cl,inactive,inactive,inactive,inactive,,,inactive,,
Cc1c(I)c(=O)n(-c2ccccc2)n1C,inactive,inactive,inactive,inactive,inactive,inactive,inactive,inactive,inactive
Cc1ccc(S(=O)(=O)O)c(C)c1,inactive,inactive,inactive,inactive,inactive,inactive,inactive,inactive,inactive
CC(C)(C)c1cc(CCC(=O)NN)cc(C(C)(C)C)c1O,inactive,inactive,inactive,inactive,inactive,30.6 µM (active),inactive,inactive,inactive
C=C(C)C(=O)OCc1ccccc1,inactive,inactive,inactive,inactive,inactive,inactive,inactive,inactive,inactive
COc1ccc(Br)c(C)c1,inactive,inactive,inactive,inactive,inactive,inactive,inactive,inactive,inactive
CN(C)c1ccc(C=O)cc1,inactive,inactive,inactive,inactive,inactive,inactive,inactive,inactive,inactive
O=Cc1ccc(Cl)c(Cl)c1,inactive,inactive,inactive,inactive,,,inactive,,
On1nnc2ccccc21,inactive,inactive,inactive,inactive,inactive,inactive,inactive,inactive,inactive
CCCCCCCCCCCCCC,inactive,inactive,inactive,inactive,inactive,inactive,inactive,inactive,inactive
COC(=O)CCc1ccc(OCC(O)CNC(C)C)cc1 (stereo not drawn),inactive,inactive,inactive,inactive,inactive,inactive,inactive,inactive,inactive
COc1cc(C(=S)N2CCOCC2)cc(OC)c1OC,inactive,inactive,inactive,inactive,inactive,inactive,inactive,inactive,inactive
Cc1cccc2nccnc12,inactive,inactive,inactive,inactive,,,inactive,,
C[C@H](N)[C@H](O)c1cccc(O)c1,inactive,inactive,inactive,inactive,,,inactive,,
O=C(CCN1CCN(CCO)CC1)N1c2ccccc2Sc2ccc(C(F)(F)F)cc21,inactive,inactive,,inactive,inactive,inactive,inactive,,
CC(C(=O)O)c1ccc2c(c1)CC(=O)c1ccccc1S2 (stereo not drawn),inactive,inactive,,,inactive,inactive,inactive,inactive,inactive
C=CC(OCC)OCC,inactive,inactive,,inactive,inactive,inactive,inactive,,
COc1cc2c(cc1OC)[C@@H]1CC(=O)[C@@H](CC(C)C)CN1CC2,inactive,inactive,,inactive,inactive,inactive,inactive,,
COC(=O)CCCCCCCC(=O)OC,inactive,inactive,,inactive,inactive,inactive,inactive,inactive,inactive
Oc1ccccc1-c1nnco1,inactive,inactive,,inactive,,,inactive,,
COc1ccc(OC)c(Cl)c1,inactive,inactive,inactive,,inactive,inactive,inactive,inactive,inactive
